Read-out in assay [1]: Vascular cell adhesion molecule 1 (VCAM1), VCAM1 (gene 7412)
Put plainly: BSK_4H_VCAM1: BioMAP Diversity Plus: 4H Assay for Vascular cell adhesion molecule 1 (VCAM1) Biomarker Activity (AID 2283033).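 On outcome: cell-surface VCAM-1 protein measured by ELISA.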 The settings on record: primary human endothelial cells (HUVEC); actives raise or lower the signal. An outline of the steps: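 In this human endothelial (HUVEC) system, biomarker ELISA was run 24 h after compound addition, and total protein in parallel wells was assessed by SRB at 560 nm; DMSO served as negative control.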

Read-out in assay [2]: Interferon-gamma inducible Protein 10 (IP10), CXCL10 (gene 3627)
Nature of the assay: BSK_BE3C_IP10: BioMAP Diversity Plus: BE3C Assay for Interferon-gamma inducible Protein 10 (IP10) Biomarker Activity (AID 2283034). Particulars: primary human bronchial epithelial cells; actives raise or lower the signal. In outline: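 BE3C cells (human bronchial epithelial, primary); 24 h exposure; ELISA for IP-10; DMSO-referenced bidirectional fit.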

Read-out in assay [3]: Monokine induced gamma interferon (MIG), CXCL9 (gene 4283)
Put plainly: BSK_BE3C_MIG: BioMAP Diversity Plus: BE3C Assay for Monokine induced gamma interferon (MIG) Biomarker Activity (AID 2283035).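 On outcome: MIG protein measured by ELISA in BE3C cultures after 24 h of dosing.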 The settings on record: primary human bronchial epithelial cells; actives raise or lower the signal. In outline:
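hu bronchial epithelial 1° cells, 24 h cpd; MIG by ELISA; bidirectional fit, DMSO = baseline.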

Read-out in assay [4]: Transforming growth factor beta 1 (TGFb1), TGFB1 (gene 7040)
Nature of the assay: BSK_BE3C_TGFb1: BioMAP Diversity Plus: BE3C Assay for Transforming growth factor beta 1 (TGFb1) Biomarker Activity (AID 2283036;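 further: TGF-b1 protein level measured by ELISA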). The settings on record: primary human bronchial epithelial cells; actives raise or lower the signal. An outline of the steps:
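TGF-b1 measured via ELISA, 24 h after chemical dosing of human bronchial epithelial cells (BE3C). Overt cytotoxicity assessed in parallel by SRB (0.1%, TCA-fixed, 560 nm); analysis bidirectional relative to DMSO.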

Read-out in assay [5]: Plasminogen activator inhibitor-1 (PAI1), SERPINE1 (gene 5054)
Put plainly: BSK_BE3C_PAI1: BioMAP Diversity Plus: BE3C Assay for Plasminogen activator inhibitor-1 (PAI1) Biomarker Activity (AID 2283037). The settings on record: primary human bronchial epithelial cells; actives raise or lower the signal. In outline: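 In this multiplexed primary-cell system, bronchial epithelial cells receive test chemical and are sampled at 24 h. PAI-1 is read by ELISA, with DMSO serving as negative control for bidirectional fitting.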

Read-out in assay [6]: urokinase plasminogen activator (uPA), PLAU (gene 5328)
Put plainly: BSK_BE3C_uPA: BioMAP Diversity Plus: BE3C Assay for urokinase plasminogen activator (uPA) Biomarker Activity (AID 2283038).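 On outcome: uPA protein level quantified by ELISA in cell cultures; uPA read one day after compound addition.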 The settings on record: primary human bronchial epithelial cells; actives raise or lower the signal. An outline of the steps:
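Human primary bronchial epithelial cells were exposed to chemical for 24 h, then uPA levels were measured by ELISA. Responses were fitted bidirectionally against DMSO as negative control and baseline. Parallel SRB staining of total protein gauged overt cytotoxicity.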

Read-out in assay [7]: Urokinase-type plasminogen activator receptor (uPAR), PLAUR (gene 5329)
Nature of the assay: BSK_BE3C_uPAR: BioMAP Diversity Plus: BE3C Assay for Urokinase-type plasminogen activator receptor (uPAR) Biomarker Activity (AID 2283039).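 On outcome: cells exposed to compound for one day before measurement.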 The settings on record: primary human bronchial epithelial cells; actives raise or lower the signal. An outline of the steps:
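Chemically treated human bronchial epithelial cells (lung primary) are assayed for uPAR by ELISA after 24 h, with data fitted in both directions using DMSO as negative control.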

Read-out in assay [8]: Interleukin-6 (IL6), IL6 (gene 3569)
Nature of the assay: BSK_CASM3C_IL6: BioMAP Diversity Plus: CASM3C Assay for Interleukin-6 (IL6) Biomarker Activity for (AID 2283040). The settings on record: primary human coronary artery smooth muscle cells; actives raise or lower the signal.

Read-out in assay [9]: Tissue plasminogen activator (tPA), PLAT (gene 5327)
Put plainly: BSK_BE3C_tPA: BioMAP Diversity Plus: BE3C Assay for Tissue plasminogen activator (tPA) Biomarker Activity (AID 2283041).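 On outcome: tPA level quantified by ELISA one day after compound addition.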 Particulars: primary human bronchial epithelial cells; actives raise or lower the signal. In outline: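 Using human lung primary bronchial epithelial cells, tPA was measured by ELISA 24 h after dosing; data fitted relative to DMSO.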

Read-out in assay [10]: Interleukin-8 (IL8), CXCL8 (gene 3576)
Put plainly: BSK_CASM3C_IL8: BioMAP Diversity Plus: CASM3C Assay for Interleukin-8 (IL8) Biomarker Activity (AID 2283042).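 Further: IL-8 protein level quantified by ELISA.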 The settings on record: primary human coronary artery smooth muscle cells; actives raise or lower the signal.

Read-out in assay [11]: Human Leukocyte Antigen - DR isotype (HLADR), HLA-DRA (gene 3122)
Nature of the assay: BSK_CASM3C_HLADR: BioMAP Diversity Plus: CASM3C Assay for Human Leukocyte Antigen - DR isotype (HLADR) Biomarker Activity (AID 2283043).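 Further: cell-surface HLA-DR protein level quantified by ELISA.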 Particulars: primary human coronary artery smooth muscle cells; actives raise or lower the signal.

Read-out in assay [12]: Macrophage colony-stimulating factor (MCSF), CSF1 (gene 1435)
Put plainly: BSK_CASM3C_MCSF: BioMAP Diversity Plus: CASM3C Assay for Macrophage colony-stimulating factor (MCSF) Biomarker Activity (AID 2283044).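 Further: M-CSF protein amount quantified by ELISA after 24 h exposure.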 The settings on record: primary human coronary artery smooth muscle cells; actives raise or lower the signal.

Read-out in assay [13]: Low-density lipoprotein receptor (LDLR), LDLR (gene 3949)
Nature of the assay: BSK_CASM3C_LDLR: BioMAP Diversity Plus: CASM3C Assay for Low-density lipoprotein receptor (LDLR) Biomarker Activity (AID 2283045).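 Further: LDLR protein level on the cell surface quantified by ELISA.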 Particulars: primary human coronary artery smooth muscle cells; actives raise or lower the signal.

Read-out in assay [14]: Monocyte Chemoattractant Protein-1 (MCP1), CCL2 (gene 6347)
Put plainly: BSK_CASM3C_MCP1: BioMAP Diversity Plus: CASM3C Assay for Monocyte Chemoattractant Protein-1 (MCP1) Biomarker Activity (AID 2283046).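 Further: MCP-1 level quantified by ELISA 24 h after dosing.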 Particulars: primary human coronary artery smooth muscle cells; actives raise or lower the signal.

Assay [15] is described as follows: BSK_CASM3C_Proliferation: Cell Proliferation Assessment in the BioMAP Diversity Plus: CASM3C Assay (AID 2283047).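 Further: sulforhodamine B total protein stain as relative cell number at 560 nm; sub-confluent cells exposed 48 h before staining; fitted both ways against DMSO so gain or loss of cell number.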 Particulars: primary human coronary artery smooth muscle cells.
Read-out in assay [16]: Monokine induced gamma interferon (MIG), CXCL9 (gene 4283)
Put plainly: BSK_CASM3C_MIG: BioMAP Diversity Plus: CASM3C Assay for Monokine induced gamma interferon (MIG) Biomarker Activity (AID 2283048). The settings on record: primary human coronary artery smooth muscle cells; actives raise or lower the signal.

Read-out in assay [17]: serum amyloid A (SAA), SAA1 (gene 6288)
Nature of the assay: BSK_CASM3C_SAA: BioMAP Diversity Plus: CASM3C Assay for serum amyloid A (SAA) Biomarker Activity (AID 2283049).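 Further: SAA protein level quantified by ELISA.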 The settings on record: primary human coronary artery smooth muscle cells; actives raise or lower the signal.

The nature of assay [18]: BSK_CASM3C_SRB: Viability Assessment in the BioMAP Diversity Plus: CASM3C Assay (AID 2283050).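 Further: total protein by SRB staining as cytotoxicity measure in parallel cultures.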 The settings on record: primary human coronary artery smooth muscle cells.
Read-out in assay [19]: Thrombomodulin, THBD (gene 7056)
Put plainly: BSK_CASM3C_Thrombomodulin: BioMAP Diversity Plus: CASM3C Assay for Thrombomodulin Biomarker Activity (AID 2283051).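 Further: thrombomodulin protein level measured by ELISA 24 h after dosing.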 Particulars: primary human coronary artery smooth muscle cells; actives raise or lower the signal.

Read-out in assay [20]: Tissue Factor, F3 (gene 2152)
Put plainly: BSK_CASM3C_TissueFactor: BioMAP Diversity Plus: CASM3C Assay for Tissue Factor Biomarker Activity (AID 2283052).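 Further: cell surface tissue factor protein level read by ELISA.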 The settings on record: primary human coronary artery smooth muscle cells; actives raise or lower the signal.

This is an account of results in PubChem BioAssay (EPA / NIEHS).

Activity calls are given as the source filed them. How the source made its calls: active means hit-call score of the fitted dose curve at least 0.9, where 1 is the maximum; inactive means score below 0.9.

With `CC1COc2ccccc2N1C(=O)C(Cl)Cl` (stereo not given), the AC50 was 8.19 µM (active) in assay [1]; 12.2 µM (active) in assay [2]; 3.97 µM (active) in assay [5]; 0.016 µM (active) in assay [6]; 8.9 µM (active) in assay [8]; 3.04 µM (active) in assay [9]. Further, the AC50 in [11] was 2.96 µM (active); in [12] it was 0.0828 µM (active); in [15], 8.84 µM (active); in [18], 5.64 µM (active); in assay [20] it was 4.8 µM (active). In addition, the outcome in assay [3], in assay [4], in [7], in assay [10], in assay [13] and in assay [14] was inactive. The outcome in assay [16], in assay [17] and in [19] was inactive.

For the compound `Cc1ccc(O)c(C(C)(C)C)c1`, the AC50 in assay [1] was 30.5 µM (active); in [2] it was 36.8 µM (active); in [3] it was 35 µM (active); in [6], 31.6 µM (active); in assay [7], 20 µM (active); in [8], 10.6 µM (active). Also, the AC50 in assay [11] is 26.8 µM (active); in [14], 33.4 µM (active); in assay [15] it was 29.1 µM (active); in assay [16], 33.2 µM (active); in assay [18] it was 24.6 µM (active); in assay [20], 36.3 µM (active). Also, the outcome in assay [4], in assay [5], in [9], in [10], in assay [12] and in assay [13] was inactive. Besides, the result in assay [17] and in [19] was inactive.

As for `O=C(O)c1ccc([N+](=O)[O-])cc1`, the outcome in [1], in assay [2], in assay [3], in assay [4], in [5] and in [6] was inactive. For the same compound, the outcome in assay [7], in assay [8], in assay [9], in assay [10], in assay [11] and in assay [12] was inactive. Moreover, the result in assay [13], in assay [14], in assay [15], in assay [16], in assay [17] and in [18] was inactive. In addition, the result in [19] and in assay [20] was inactive.

In the case of `CCCCCCCCCCCCCCCCCC(=O)OCC(CC)CCCC` (stereo not given), the result in assay [1], in assay [2], in [3], in [4], in assay [6] and in assay [7] was inactive. Moreover, the result in assay [8], in assay [9], in assay [10], in assay [11], in assay [12] and in [13] was inactive. In addition, the result in assay [14], in assay [15], in assay [16], in assay [17], in assay [18] and in assay [19] was inactive. Further, the outcome in assay [20] was inactive. Besides, in assay [5], the AC50 was 0.25 µM (active).

On to `CC(=O)O[C@]1(C(C)=O)CC[C@H]2[C@@H]3C[C@H](C)C4=CC(=O)CC[C@]4(C)[C@H]3CC[C@@]21C`, for which the result in assay [1], in assay [2], in assay [3], in assay [4], in assay [5] and in assay [6] was inactive. The outcome in [7], in [9], in assay [11], in [12], in assay [15] and in [16] was inactive. Besides, the result in assay [18], in assay [19] and in assay [20] was inactive. Also, the half-maximal activity concentration (AC50) was 0.0082 µM (active) in [8]; 0.0082 µM (active) in assay [10]; 14.7 µM (active) in assay [13]; 0.604 µM (active) in [14]; 0.0082 µM (active) in [17].

`COC(=O)c1ccc(C)cc1`: the result in assay [1], in assay [2], in [3], in assay [4], in assay [5] and in [6] was inactive. Besides, the outcome in assay [7], in [8], in [9], in [10], in [11] and in assay [12] was inactive. Further, the outcome in assay [13], in assay [14], in assay [15], in [16], in assay [17] and in [18] was inactive. The result in assay [19] and in assay [20] was inactive.
